# Screens as filed in PubChem.
# In the library only some 2.3% were active in any assay of this set; here they are far more common.
# CHO-K1 Ca PAM = nonselective calcium activators in parental CHO-K1 cells, primary screen, counter-screen for M1 PAM project, cell-based, Fluo-8 calcium fluorescence, full deck, 1536-well. ATP EC20; 0% at ATP EC20, 100% at ATP max. 360,000 tested, 0.02% active. activation, % at 3 µM. AID 602247, 2012;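 active = activation above the run cutoff, the mean activation of all test compounds plus 3 SD, cut at about 40% in these data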;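 note: peak over basal fluorescence ratio in a 140 s read after ATP addition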
# M1 ag parental = counter-screen for M1 agonists: effect in parental CHO-K1 cells | 360,000 tested, 0.48% active | Fluo-8 calcium fluorescence; scaled to maximal ATP response, vehicle zero | activation, % at 3 µM; in the data active = activation above about 15%;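 note: untransfected CHO-K1 host cells lacking M1 receptor as counterscreen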
# M1 ag = human M1 muscarinic receptor agonists, primary screen, Fluo-8 calcium fluorescence, CHO-K1 cells, HTS; Muscarinic acetylcholine receptor M1 (Homo sapiens), P11229; CHO-K1 hM1, agonist mode; 0% DMSO, 100% acetylcholine EC100; activation, % at 3 µM; 360,000 tested, 0.33% active;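 active = activation above the run's mean compound activation plus 3 SD, cut at about 16% in these data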;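 note: peak over basal fluorescence ratio within a 140 s kinetic read after compound addition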
# Target sequence (P11229 whole entry, looked up): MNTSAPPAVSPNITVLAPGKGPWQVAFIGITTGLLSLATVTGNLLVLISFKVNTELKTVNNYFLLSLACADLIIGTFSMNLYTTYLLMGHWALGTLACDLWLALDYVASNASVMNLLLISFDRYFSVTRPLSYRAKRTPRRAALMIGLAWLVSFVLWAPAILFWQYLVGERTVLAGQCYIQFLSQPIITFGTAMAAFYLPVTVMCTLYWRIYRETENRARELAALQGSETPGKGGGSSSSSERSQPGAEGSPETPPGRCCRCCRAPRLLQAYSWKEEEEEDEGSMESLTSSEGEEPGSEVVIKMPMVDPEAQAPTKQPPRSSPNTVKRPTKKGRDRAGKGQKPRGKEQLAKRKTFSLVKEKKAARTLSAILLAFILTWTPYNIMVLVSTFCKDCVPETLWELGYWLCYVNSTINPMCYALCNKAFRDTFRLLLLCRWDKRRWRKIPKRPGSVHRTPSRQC
# CHO-K1 Ca antag = nonselective inhibitor or artifact in parental CHO-K1 cells | ATP-induced calcium, Fluo-8 fluorescence | inhibition, % at 3 µM | 360,000 tested, 0.6% active | AID 602250;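 active = inhibition above a per-plate cutoff, the plate's mean sample inhibition plus 3 SD, cut at about 24% in these data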;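 note: 0% = DMSO plus EC80 ATP and 100% = DMSO alone without ATP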
# CHRM1 PAM = human M1 muscarinic receptor positive allosteric modulators, primary screen, CHO-K1 cells, Fluo-8 calcium fluorescence, 1536-well; CHO-K1 hM1, ACh EC20; 0% = ACh EC20, 100% = maximal ACh; activation, % at 3 µM; 360,000 tested, 0.088% active; AID 588819, 2011; Muscarinic acetylcholine receptor M1 (Homo sapiens), P11229; in the data active = activation above about 19%, passing the limit was not always enough
# CHRM1 antagonist = human M1 muscarinic receptor antagonists, primary screen, CHO-K1 cells, Fluo-8 calcium fluorescence, 1536-well; Muscarinic acetylcholine receptor M1 (Homo sapiens), P11229; CHO-K1 hM1, ACh EC80 antagonist; inhibition, % at 3 µM; 360,000 tested, 1.3% active; AID 588852, 2011;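 active = percent inhibition above its own plate's cutoff, namely the mean of that plate's compound wells plus 3 SD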;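 note: peak over basal fluorescence ratio during 140 s after agonist addition; 0% = ACh EC80 plus DMSO and 100% = DMSO alone without agonist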
# An asterisk follows results filed as active; ! = not active in a repeat.
SMILES,CHO-K1 Ca PAM,M1 ag parental,M1 ag,CHO-K1 Ca antag,CHRM1 PAM,CHRM1 antagonist
CC(C)C(=O)Nc1ccc2c(c1)nc1n2CCSC1,16,1,-1,-11,11,-9
CC1CCC(C(C)C)C(OC(=O)C[n+]2cc(-c3ccc(Cl)cc3)n3c2CCC3)C1 (centres undefined),10,1,-2,-3,-23,85*
CC(C1CC1)N(Cc1ccccc1)C(=S)Nc1ccccc1Cl (centres undefined),20,18*,-5,-15,-1,5
Cc1c(N2C(=O)/C(=C/C3CC=CCC3)SC2=S)c(=O)n(-c2ccccc2)n1C (centres undefined),-4,1,-9,-6,-24,73*
Cn1ccc2c(-c3cccc4ccccc34)cc3c(c21)C1CCC3C1 (centres undefined),-9,0,10,38*,17,1
CCCCCCCCCCCCCCCC[N+](C)(C)Cc1ccc(F)cc1,32,1,-8,-21,-24,44*
CCOC(=O)c1ccc(NC(=O)NC2CC3CCC(C2)N3)cc1 (centres undefined),30,2,-6,-31,-22,59*
NC(=O)C1CCN(c2ncc(C(F)(F)F)cc2Cl)CC1,22,0,-10,-9,-11,39*
CCOC(=O)c1ccc(S(=O)(=O)n2c(=O)oc3ccccc32)cc1,-24,13,0,18,-23,31*
Cc1cc(C)c(NC(=O)CN2CCN3CCCC3C2)c(C)c1 (centres undefined),-6,0,5,-13,29*!,-20
Cc1no[n+]([O-])c1COc1cccc(/C=C2\N=C(c3ccccc3)OC2=O)c1,13,-1,-3,5,11,-10
COC(=O)CCC(NS(=O)(=O)OCC(Cl)(Cl)Cl)c1ccccc1 (centres undefined),2,0,-5,-7,-2,2
COc1ccc(CCC(C)N2CCC(Oc3ccc(C(=O)N4CCCC4)cc3)CC2)cc1 (centres undefined),-4,2,-6,-8,-21,67*
CCc1nc2ccc(C(=O)NCCCn3ccnc3)cn2c1N(C)CCCc1ccccc1,15,2,-7,-1,-26,44*
COc1ccccc1N1CCN(C(=O)CCC(=O)Nc2nnc(C(C)C)s2)CC1,14,0,-2,-14,7,-7
COc1ccc(C(=O)OCC(=O)c2ccc3c(c2)NC(=O)CO3)cc1S(=O)(=O)N1CCOCC1,-5,0,0,-3,4,-4
CN(C)S(=O)(=O)c1ccc(-c2csc(N/N=C/c3ccc(O)cc3)n2)cc1,-10,7,-1,16,-12,37*
Cc1ccc(S(=O)(=O)N2CCOCC2)cc1NC(=O)COc1ccccc1Cc1ccccc1,14,2,1,-18,-7,7
Cc1c(Cl)cccc1NC(=O)CCN1CCCCC1,8,0,-5,1,-1,4
Cc1sc2ncnc(N3CCC(C(=O)Nc4nnc(CC(C)C)s4)CC3)c2c1C,16,1,-2,-4,5,-8
CCc1ccccc1NC(=O)c1ccc(CN2CCC(Cc3ccccc3)CC2)cc1,23,2,-4,-12,-20,38*
CCC1(c2ccc(F)cc2)NC(=O)N(CC(=O)N2CCc3ccccc32)C1=O (centres undefined),-16,6,24*,17,-7,9
CN=C1NC(C)(C)C2CCC(C)(CC2)S1,16,2,-9,-11,-29,39*
COc1ccc(NC(=O)CN(C)C(=O)c2cc(-c3ccccc3)nc3ccccc23)cc1,-9,7,-3,0,-3,15
Cc1cccc(NC(=O)CSc2nc3ccccc3c(=O)n2C)c1C,-9,12,2,15,-20,33*
SMILES,CHO-K1 Ca PAM,M1 ag parental,M1 ag,CHO-K1 Ca antag,CHRM1 PAM,CHRM1 antagonist
CCOCCn1c(CN2CCN(C)CC2)nc2c1c(=O)n(C)c(=O)n2C,18,0,-1,-6,29*,-31
O=C(COc1ccc2ccccc2c1)N1CCN(c2ccccc2O)CC1,-6,1,-1,24*,-6,-9
COc1cc(SC)ccc1C(=O)NCC1CCCCC1,10,5,0,-10,11,-9
Cc1cccnc1C(NC(=O)C1CCN(Cc2ccc(Oc3ccccc3)cc2)CC1)c1ccccc1 (centres undefined),1,0,-9,0,-20,27*
CN(C)S(=O)(=O)c1cccc(NC(=O)COC(=O)c2cccnc2Cl)c1,7,1,0,-10,2,-5
O=C(NNc1c([N+](=O)[O-])cc(C(F)(F)F)cc1[N+](=O)[O-])c1ccco1,-20,13,3,16,-1,-2
CC(C)(C)NC(=O)C1(C)CCC(=O)N1C1CC1 (centres undefined),-4,0,0,11,-6,12
CCOC(=O)C1=CCN(S(=O)(=O)c2cccc(Cl)c2)C1c1cccc(C)c1 (centres undefined),14,1,-8,14,-3,6
Cc1ccccc1C(=O)NNC(=O)c1ccc(Br)cc1,-11,0,0,22,7,6
CC(C)Nc1nc(NC(C)C)nc(NS(=O)(=O)c2ccc(N)cc2)n1,2,0,-4,-7,-5,1
Cc1cc(C)nc(-n2nc(C)cc2NC(=O)CN2CCCC2)n1,18,1,-5,-5,3,-4
CCCC1/C(=N/O)CC(c2ccccc2)NC1c1ccccc1 (centres undefined),-16,18*,-5,37*,-20,24
CN(CC(=O)NCc1ccccn1)S(=O)(=O)c1ccc(Br)cc1,12,0,-2,-9,14,-13
CCOC(=O)CN1C(=O)Nc2ccc(Br)cc2C1c1ccccc1 (centres undefined),-4,0,-6,2,-22,50*
CCOC(=O)C1CCCN(C(=O)Cc2ccc(OC)c(OC)c2)CC1 (centres undefined),-16,1,3,26*,0,-2
COc1ccccc1Cc1c(-c2cccc(Cl)c2)nc2ccc(C)cn12,17,1,-2,-15,5,-25
CCC(=O)c1ccc(OCC(O)CNCCc2ccc(Cl)cc2)cc1 (centres undefined),13,15*,-2,-5,8,-15
COc1ccc(CCCNC(=O)C2Cc3c(-c4ccccc4)ccnc3O2)cc1 (centres undefined),25,1,3,-10,11,-27
O=C(O)c1ccccc1C(=O)c1ccc(N2CCCC2)c([N+](=O)[O-])c1,-10,-1,-7,5,2,-1
